In the library only some 11% were active in any assay of this set; here they are far more common.
Sm TGR block: qHTS Assay for the Inhibitors of Schistosoma Mansoni Peroxiredoxins. Potency, µM (doses to about 114 µM), for inactives: top-dose activity change, negative = inhibition, most hits filed as inhibitors. 360,000 compounds, 3% hits. purified TGR, DTNB reduction, TNB absorbance 405 nm; further: potency means the concentration at half of the fitted maximal effect; on the % scale 0 is the no-effect control and ±100 the full control effect; nearly all actives have a fitted effect of over 60% in size
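First, TGR (20 nM dispensed) and NADPH were mixed with compound. Second, a 15 min room-temperature incubation followed. Third, further NADPH and then DTNB were added to start the reaction. Finally, TNB absorbance was monitored kinetically.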
AMA1-RON2 inh: qHTS for Inhibitors of AMA1-RON; Towards Development of Antimalarial Drug Lead: Primary Screen; AID 720542, 2013; Plasmodium falciparum AMA1 (3D7) - RON2 peptide interaction; Potency, µM (top dose mostly 58.2 µM), without a hit: at the top dose activity change, negative = inhibition, usual class: inhibitors; 360,000 compounds, 0.2% hits; AlphaScreen AMA1-biotinylated RON2 peptide binding;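 further: potency means the concentration at half of the fitted maximal effect; 0% = vehicle wells and -100% = peptide control; nearly all actives have a fitted effect of over 45% in size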
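AMA1 (3D7) with his tag at 25 nM final met compounds first, then biotinylated RON2 peptide at 25 nM; detection used donor plus acceptor beads, 10 µg/mL apiece, read by AlphaScreen after 30 min at room temperature.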
NS1 function inh: qHTS Assay for Inhibitors of Influenza NS1 Protein Function; Potency, µM (doses to about 46.1 µM), for the others: at the highest dose activity, positive = more growth; 270,000 compounds, 0.4% hits; AID 2326, 2010; calls by dose curve; further: potency means the concentration at half of the fitted maximal effect; actives are rising curves; nearly all actives have a fitted effect of over 50% in size
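A cell-based growth assay was used: compounds that relieve NS1-induced slow growth of budding yeast raise OD600. Assay medium was yeast nitrogen base with ammonium sulphate and -URA supplement, pH 6.0, with 2% galactose.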
Pf growth 48h: Primary qHTS for delayed death inhibitors of the malarial parasite plastid, 48 hour incubation; P. falciparum luciferase growth in erythrocytes, 48 h; Potency, µM (top dose mostly 28.7 µM), inactives show at the highest dose activity change, negative = inhibition, usual class: inhibitors; 310,000 compounds, 5.9% hits; AID 504832, 2011; further: potency means the concentration at half of the fitted maximal effect; on the % scale 0 is the no-effect control and ±100 the full control effect
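Luciferase-expressing parasites in RBCs, 2% Hct / 0.1% parasitemia final; RPMI 1640 + 0.5% Albumax; 37 C, 5% CO2, one generation; luminescence read-out, lower signal = inhibition.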
Pf growth 96h: Primary qHTS for delayed death inhibitors of the malarial parasite plastid, 96 hour incubation; P. falciparum luciferase reporter growth, 96 h; Potency, µM (series often up to 28.7 µM), inactives show at the highest dose activity change, negative = inhibition, usual class: inhibitors; 320,000 compounds, 6.9% hits; AID 504834, 2011; further: potency means the concentration at half of the fitted maximal effect; on the % scale 0 is the no-effect control and ±100 the full control effect
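Parasite growth measured via integrated firefly luciferase reporter in P. falciparum. Infected erythrocytes at 2% hematocrit, 0.05% parasitemia final were treated 96 hours at 37 C under 5% CO2, and luminescence was read.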
NS1 inh valid: Assay for Inhibitors of Influenza NS1 Protein Function: Hit Validation | shares compounds with NS1 function inh | influenza NS1 function cell assay, 15-point titration | activity change, negative = inhibition, % at 32.9 µM | 1,400 tested, under 10 active | AID 492980, 2010; calls by dose curve; further: 0% is about no effect
Flu PR8 replic: Assay for Inhibitors of Influenza NS1 Protein Function: Influenza virus replication assay in MDCK cells infected with virus A/PR/8/34 | shares compounds with NS1 function inh | MDCK infected influenza A/PR/8/34, virus titer TCID50; hits give low values | virus titer (log TCID50), log10 TCID50 at 5 µM | 95 compounds, 30% hits | AID 504647, 2011; call rule not given here
* = called active by the depositor; u = inconclusive; x = no result given; [ ] = another dose, or the depositor's remark. Unless noted, the call rests on the fitted dose curve; in most records, active means well fitted curve in the direction sought with a large enough effect; inconclusive means small, poorly fitted or top-dose-only effect, or another doubt; inactive means no such curve, though single readings can be large; an effect the other way counts as inactive or inconclusive.

SMILES	Sm TGR block	AMA1-RON2 inh	NS1 function inh	Pf growth 48h	Pf growth 96h	NS1 inh valid	others
CCOc1ccc(CCNC(=O)C2CCCN(S(=O)(=O)c3c(C)n[nH]c3C)C2)cc1OCC (stereo not given)	-1.1%	-7.5%	2.51µM*	8.28µM*	4.2%	-27.4
CC(=O)c1c(C)[nH]c(C(=O)OCC(=O)N2CCc3ccccc32)c1C	-4.5%	0.0%	4.47µM*	33.2%	0.0%	14.3
O=C(CN1C(=O)NC(CCc2ccccc2)C1=O)Nc1cccc(Br)c1 (stereo not given)	x	-7.9%	x	x	x	x
CCC(C)n1c(SCC(=O)Nc2ccccc2C(=O)OC)nc2ccsc2c1=O (stereo not given)	-0.7%	x	x	x	x	x
COc1ccc(/C=N/Nc2ccc(C(=O)O)cc2)c(OC)c1OC	-0.1%	-9.7%	-2.1%	-10.7%	u	x
C[C@H](/C=C/[C@@]1(O)[C@H](C)C[C@H](O)CC1(C)C)O[C@@H]1O[C@H](CO)[C@@H](O)[C@H](O)[C@H]1O	0.6%	-4.2%	x	-4.9%	u	x
Cc1cc(C2=CC(C)(c3cc(C)oc3C)Nc3nc(C(F)(F)F)nn32)c(C)o1 (stereo not given)	10µM*	x	17.8µM*	9.28µM*	2.4%	6.6
CCC(=O)N1CCc2cc(S(=O)(=O)NCCC(=O)NC3CCCCCC3)ccc21	-8.1%	-5.2%	5.6%	u	u	x
Cc1ccc(NC(=O)CC(=O)c2ccc([N+](=O)[O-])cc2)cc1S(=O)(=O)Nc1cccc(Cl)c1	14.2%	28.6%	14.1µM*	u	u	6.5	Flu PR8 replic=7.5*
CCOc1ccc(C(C#N)N2CCOCC2)cc1OC (stereo not given)	4.4%	0.9%	15.8µM*	3.4%	41.0%	u
CCOC(=O)C1=C(C)NC2=C(C(=O)CCC2)C1c1cn(Cc2ccc(Cl)cc2Cl)nc1-c1ccccc1 (stereo not given)	3.9%	1.0%	u	0.117µM*	0.738µM*	2.1	Flu PR8 replic=8
Cc1cccc(-n2c(=S)[nH]c3c(oc4ccccc43)c2=O)c1	1.1%	68.2%	u	11.9%	-16.4%	7.7
Cc1oc(-c2cccs2)[n+]([O-])c1C	-31.1%	-13.4%	-30.0%	2.3%	174.8%	x
COc1ccc(-n2cnnc2SCC(=O)c2ccc(S(=O)(=O)N3CCOCC3)cc2)cc1	-23.2%	-1.5%	1.78µM*	u	x	-0.2
COc1ccc(CCNC(=O)CN(c2ccc(OC)c(OC)c2)S(=O)(=O)c2ccccc2)cc1OC	-24.8%	7.2%	12.4%	0.0%	u	x
CC1CN(C)C(c2ccccc2)C(C)C12NC(=O)NC2=O (stereo not given)	0.0%	-3.1%	u	-0.8%	-23.4%	-0.4
CCCCCC(C)NC(=S)NC(=O)c1cc(S(=O)(=O)N2CCOCC2)ccc1C (stereo not given)	-12.3%	-2.2%[2.32 µM]	20µM*	u	11.7µM*	-37.1
c1nc(NC2CCCCCC2)c2[nH]cnc2n1	-2.6%	4.0%	10µM*	u	u	-23.7
CC(=O)c1ccc(-c2ccc(C(=O)Nc3nc(-c4ccccn4)cs3)o2)cc1	x	47.6%	x	x	x	x
Cc1nc2ccc(-c3nc4ccccc4[nH]3)cc2[nH]1	x	-28.3%	u	-44.0%	300.0%	-6.3
O=C(CSc1nc2ccccc2c(=O)n1-c1ccc(F)cc1)Nc1ccc(C(=O)O)cc1	-2.5%	10.4%	14.1µM*	-20.1%	-11.8%	u
Cc1ccc(-n2c(SCC(=O)NNC(=S)Nc3ccccc3)nc3ccccc3c2=O)cc1	-3.4%	17.7%	4.47µM*	-6.8%	3.7%	-25.7
O=c1cc(O)c2sc3nc(-c4ccccc4)cc(C(F)(F)F)c3c2[nH]1	-6.7%	-3.8%	u	u	u	2.3
CC(NC(=O)COC(=O)CCC(=O)c1ccc(F)cc1)c1ccccc1 (stereo not given)	x	5.5%	x	x	x	x
CCc1cc(=O)oc2cc(C)cc(OCC(=O)N[C@@H](CSCc3ccccc3)C(=O)O)c12	4.5%	0.0%	10µM*	u	-14.9%	24.9	Flu PR8 replic=7.33*
SMILES	Sm TGR block	AMA1-RON2 inh	NS1 function inh	Pf growth 48h	Pf growth 96h	NS1 inh valid	others
Cc1cc(C(=O)COc2cccnc2[N+](=O)[O-])c(C)n1-c1ccccc1F	-20.8%	-16.1%	u	5.1%	30.2%	-8.5
Cc1ccc(-c2cn(C[C@H]3CC[C@@H]([C@@H]4CC[C@H](Cn5cc(-c6ccc(C)cc6)nn5)O4)O3)nn2)cc1	-10.3%	-0.3%	24.2%	-9.8%	-12.4%	x
O=C(NCCCN1CCOCC1)C1CC(=O)N(C2CCCCC2)C1 (stereo not given)	18.8%	6.4%	1µM*	33.9%	u	-20.1
Cc1cccc(NC(=S)/N=C(\N)Nc2nc(C)c3ccccc3n2)c1	5.6%	65.1%	10µM*	-2.0%	10.4µM*	-37.0
CSc1nc(C)c(Oc2ccccc2)c(=O)n1C	-1.0%	-0.7%	-2.5%	-6.5%	25.8%	x
Cc1ccnc(OC(C(=O)O)C(OCc2ccccc2)(c2ccccc2)c2ccc(C(F)(F)F)cc2)n1 (stereo not given)	u	-1.5%	u	6.3%	u	28.4
Cc1cc(Cl)ccc1C(=O)C1CCCN(C(=O)c2snnc2C)C1 (stereo not given)	16.1%	12.2%	-41.7%	-34.0%	u	x
COCCNC(=O)/C(C#N)=C\c1ccc(CNC(=O)C(=O)Nc2ccc(C)c(C)c2)o1	x	4.1%	4.7%	-17.7%	u	x
Cc1[nH]c2ccc(-c3nnc(SCC(=O)NCc4ccco4)n3Cc3ccccc3)cc2c1C	-33.5%	-26.9%	3.55µM*	x	u	-11.7
COc1ccc(Cn2ccc3nc(C)c(C(=O)N4CCN(c5ccc(F)cc5)CC4)cc3c2=O)cc1	4.9%	x	x	x	x	x
CC1(C)CC2CC(C)(CN2S(=O)(=O)c2ccc(C(=O)Nc3cccc(S(=O)(=O)N4CCOCC4)c3)cc2)C1 (stereo not given)	-0.4%	-0.9%	12.6µM*	2.94µM*	u	14.2
Cc1ccc(OCC(=O)Nc2nonc2-c2ccc(Br)cc2)cc1C	-1.5%	x	x	x	x	x
CC1CCCCC12NC(=O)N(CC(=O)Nc1ccc(OC(F)F)cc1)C2=O (stereo not given)	x	-1.5%	x	x	x	x
CCCn1c(CCNc2nc(-c3ccc(Cl)c([N+](=O)[O-])c3)cs2)nc2cc(Cl)c(Cl)cc21	-14.2%	-3.5%	8.91µM*	2.3%	33.8%	37.2	Flu PR8 replic=8
